The whole screen tested about 52,000 compounds, of which about 4,300 (8.3%) were called active. For the sample, actives were picked, then their nearest neighbours and some compounds at random. Values without a mark were called inactive. Rule as the data show it: active = survival mostly below about 52% (no sharp cut-off); inactive = mostly above about 56%.

This experiment has as its system DeltatarO mutant. The experiment can be described thus: growth inhibition of S. aureus wild type versus tarO mutant, primary screen, teichoic acid synthesis inhibitors, RN4220, OD600 (AID 463173). Conditions: OD600, 18 h, hits give low values, screened at 18.75 µg/mL (by protocol).
Consider `Cc1oc2ncn(CC(C)C)c(=O)c2c1C(=O)Nc1ccc(Cl)cn1`, for which the survival was 86%.

With `CC1CCN(S(=O)(=O)c2ccc(NC(=O)CSc3nnnn3C)cc2)CC1`, the survival was 97%.

For the compound `CC(C)(C)OC(=O)N1CCC(c2nnc(SCc3ccccc3)o2)CC1`, the survival is 96%.

In the case of `O=S(=O)(Nc1cccc(-c2ccc(N3CCCCCC3)nn2)c1)c1ccccc1`, the survival was 6% (active).

Take `Cc1ccc(CN(C(=O)COc2ccc([N+](=O)[O-])cc2)c2ccccn2)cc1`: the survival was 49%.

For the compound `O=C(C1COc2cc(S(=O)(=O)Nc3ccc(Cl)cc3)ccc2O1)N1CCCC1` (centres undefined), the survival was 71%.

In the case of `Cc1ccc2nc(NC(=O)CSc3[nH]c(=O)ncc3C)sc2c1`, the survival is 102%.

`Cc1cccc(NC(=O)C2CCCN(S(=O)(=O)c3c(C)noc3/C=C/N(C)C)C2)c1C` (centres undefined): the survival is 84%.

Consider `COc1cccc(-c2cn3c(n2)sc2cc(C(=O)NCCCc4ccccc4)ccc23)c1`, for which the survival is 54%.

In the case of `COc1ccc(NC(=O)c2cnc(Nc3ccc(C)c(Cl)c3)c3ccccc23)cc1OC`, the survival is 51%.

`CCCCCn1c(CCCNC(=O)c2ccc(Cl)cc2)nc2ccccc21`: the survival was 85%.

Consider `CCC(=O)Nc1ccccc1-c1nc2ccccc2n(CC(=O)c2ccc(Cl)cc2)c1=O`, for which the survival was 35% (active).

As to `CCC(=O)N1CCc2cc(Br)cc(S(=O)(=O)NCc3cccc(OC)c3)c21`, the survival is 58%.

For `COc1cccc(C(=O)NCC(c2ccc(N(C)C)cc2)N2CCc3ccccc32)c1` (centres undefined), the survival is 144%.

`Cc1cccc(-c2nc3nc(C)cc(NCc4ccccc4Cl)n3n2)c1`: the survival was 74%.

On to `Cn1c(-n2cccc2)c(-c2c(-c3ccccc3)[nH]c3c2c(=O)[nH]c(=O)n3C)c(=O)[nH]c1=O`, for which the survival was 60%.

Regarding `CCOC(=O)c1ccccc1NC(=O)c1cc2ccc3cccnc3c2[nH]1`, the survival was 117%.

`CCOC(=O)C(Cc1ccccc1)NC(=O)Cn1nnc(-c2ccc(C)cc2)n1` (centres undefined): the survival is 59%.

With `CCOC(=O)/C(C#N)=C/c1ccc(-c2ccc(Br)cc2)o1`, the survival was 81%.

As for `CCc1ccc(NC(=O)Cn2c(=O)n(CCCC(=O)NCc3ccc4c(c3)OCO4)c(=O)c3ccccc32)cc1`, the survival was 93% (active).

`CCCOc1cccc(C(=O)Nc2cc(-c3ccccc3)no2)c1`: the survival is 65%.

As for `Cc1ccc(C)c(NC(=O)Cn2c(=O)n(CCC(C)C)c(=O)c3cccnc32)c1`, the survival was 76%.

As for `COc1ccccc1-c1cc(C(=O)Nc2cc(OC)c(OC)c(OC)c2)no1`, the survival is 25% (active).

On to `Cc1nn(-c2ccc(N3CCCCC3)nn2)c(C)c1CCC(=O)NCc1ccc(Cl)cc1`, for which the survival is 79%.

With `COc1ccc(CCNC(=O)c2cc(-c3ccccc3)nc3ccccc23)cc1OC`, the survival is 58%.

On to `Cc1ccc(NC(=O)C2CCCN(S(=O)(=O)c3cccc4cccnc34)C2)cc1` (centres undefined), for which the survival was 102%.

As to `CCOc1ccc(NC(=O)Cn2cc(C(=O)c3ccc(F)cc3)c(=O)c3cc4c(cc32)OCCO4)cc1`, the survival was 65%.

Take `CCCNC(=O)c1ccc2c(c1)ncn2-c1ccc(C)cc1C`: the survival is 75%.

In the case of `COc1ccc(OC)c(CNc2nc3ccc(C)cc3n3nnnc23)c1`, the survival was 88%.

As to `CCN1CCN(c2nnc(-n3cccc3C(=O)NCc3ccccc3OC)s2)CC1`, the survival was 46% (active).

As to `CCOC(=O)c1ccc(NC(=O)CS(=O)(=O)Cc2nc(-c3ccc(C)cc3)oc2C)cc1`, the survival is 95%.

Turning to `O=C(Cn1nnc(-c2ccccc2NC(=O)c2cnccn2)n1)Nc1ccc2c(c1)OCCO2`, the survival was 105%.

Turning to `O=C(O)CSc1nc2ccc(Cl)cc2[nH]1`, the survival is 84%.

As for `CN1CCc2nc3sc(C(=O)Nc4ccccc4C(F)(F)F)c(N)c3cc2C1`, the survival is 150%.

In the case of `CCOc1ccc(OCC)c(NC(=O)C2CCN(S(=O)(=O)c3ccc(Br)s3)CC2)c1`, the survival was 80%.

As for `CCN1CCC(N(Cc2cccc(OC)c2)C(=O)Nc2cccc(C)c2C)CC1`, the survival was 20% (active).

On to `CCc1ccc(Oc2c(C(F)(F)F)oc3c(CN4CCCC(C)C4)c(O)ccc3c2=O)cc1` (centres undefined), for which the survival was 77%.

Consider `Cc1ccc(S(=O)(=O)N(CC(=O)NCCSc2ccc(Cl)cc2)c2ccccc2C)cc1`, for which the survival is 58%.

On to `COc1ccc(C(=O)NNc2ncnc3c2cnn3-c2ccc(C)cc2C)cc1`, for which the survival was 0% (active).

As for `Cc1cc(C)cc(OCC(=O)Nc2cccc3cccnc23)c1`, the survival is 73%.

Turning to `O=C(COc1ccccc1F)Nc1nnc(S(=O)(=O)N2CCCCCC2)s1`, the survival was 51% (active).

Turning to `CC1=C(C(=O)Nc2cccc(C(F)(F)F)c2)C(c2ccccn2)n2ncnc2N1` (centres undefined), the survival is 102%.

Consider `O=C(CSc1oc(-c2ccccc2)nc1S(=O)(=O)c1ccc(Cl)cc1)Nc1ccc(F)cc1`, for which the survival is 162%.

In the case of `CCOC(=O)c1cc(-c2ccc(OC)cc2)n(CCC(=O)Nc2cccc(C)c2C)c1C`, the survival is 93%.

In the case of `CC1CCCCC1NC(=O)CSc1nncn1N` (centres undefined), the survival was 84%.

Consider `COc1ccccc1NC(=O)c1ccc2c(Cl)c3c(nc2c1)CCCC3`, for which the survival was 15% (active).

Turning to `COc1cc(OC)cc(C(=O)Nc2ccc(S(=O)(=O)Nc3ncccn3)cc2)c1`, the survival is 82%.

As to `COc1cccc(OCCCCn2c(-c3ccc(Cl)cc3)nc3ccccc3c2=O)c1`, the survival is 62%.

On to `COc1ccc(Nc2cc(C)c3ccccc3n2)cc1`, for which the survival was 96%.

Regarding `Cc1cc(Nc2ccccc2F)n2nc(-c3ccccc3)nc2n1`, the survival was 47%.

As to `Cc1cccc(N2CCN(C(=O)c3cnn(-c4ccc(F)cc4F)c3C3CCN(C(=O)OC(C)(C)C)CC3)CC2)c1C`, the survival was 82%.

Regarding `CCN(C(=O)c1cc2c(=O)oc3ccc(C)cc3c2s1)c1ccccc1C`, the survival is 63%.

With `Cc1ccccc1NC(=O)CSC1=Nc2ccccc2C2=NC(Cc3ccccc3)C(=O)N12` (centres undefined), the survival was 84%.

Turning to `CCn1c(SCCOc2ccccc2F)nc2ccccc21`, the survival is 0% (active).

For `COc1cccc(C(=O)N(Cc2ccc(C)o2)C2CCS(=O)(=O)C2)c1` (centres undefined), the survival is 96%.

On to `O=C1CSC(N(c2ccccc2)c2ccccc2)=N1`, for which the survival is 96%.

For the compound `Cc1ccc(NC(=O)C2CC=CCC2C(=O)N2CCCCC2)cc1` (centres undefined), the survival is 69%.

As for `O=C(Nc1ccc(OC(F)(F)F)cc1)C1CCN(S(=O)(=O)c2cccs2)CC1`, the survival is 21% (active).

With `CC(C)COc1ccc(-c2nnn(CC(=O)N3C(C)CCCC3C)n2)cc1` (centres undefined), the survival was 69% (active).

The values are drawn from PubChem BioAssay AID463173 (ICCB-Longwood Screening Facility, Harvard Medical School, 2010).
